The supplement of paper PMC7411054
Where a name gives a salt, the structure may show the parent alone.

Columns and labels:
Conditions in all cases: treatment time: 24 h
[1] = system: A549-ACTB-RAB5A; assay: phenotypically active (imaging signature differs from DMSO and reproducible) at any of 0.3-9 uM (binary (1 = active, 0 = inactive)); higher = active
In short: (§1)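 After 24 h at 0.3, 1, 3 or 9 µM, with four wells per treatment, fifteen gene-edited A549, HepG2 and WPMY1 reporter lines carrying BFP, GFP and RFP/FusionRed were imaged live. Each well's live-cell features were expressed relative to solvent control wells. Deviation required ≥3 of 4 wells past the 95th percentile of control Euclidean distances, and reproducibility a median replicate Pearson correlation over the 95th percentile of non-replicates. Phenotypic activity rested on both.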

[2] = system: A549-CANX-COX4; assay: as above
In short: as §1

[3] = system: A549-GM130-SQSTM1; assay: as above
In short: as §1

[4] = system: A549-TP53BP1-CLTA; assay: as above
In short: as §1

[5] = system: A549-TUBA1B-RELA; assay: as above
In short: as §1

[6] = system: HepG2-ACTB-RAB5A; assay: as above
In short: as §1

[7] = system: HepG2-CANX-COX4; assay: as above
In short: as §1

[8] = system: HepG2-GM130-SQSTM1; assay: as above
In short: as §1

[9] = system: HepG2-TP53BP1-CLTA; assay: as above
In short: as §1

[10] = system: HepG2-TUBA1B-RELA; assay: as above
In short: as §1

[11] = system: WPMY1-ACTB-RAB5A; assay: as above
In short: as §1

[12] = system: WPMY1-CANX-COX4; assay: as above
In short: as §1

[13] = system: WPMY1-GM130-SQSTM1; assay: as above
In short: as §1

[14] = system: WPMY1-TP53BP1-CLTA; assay: as above
In short: as §1

[15] = system: WPMY1-TUBA1B-RELA; assay: as above
In short: as §1

[16] = system: A549-ACTB-RAB5A; assay: lowest phenotypically active concentration; higher = less potent
In short: as §1

[17] = system: A549-GM130-SQSTM1; assay: as above
In short: as §1

[18] = system: A549-TUBA1B-RELA; assay: as above
In short: as §1

[19] = system: HepG2-CANX-COX4; assay: as above
In short: as §1

[20] = system: HepG2-TP53BP1-CLTA; assay: as above
In short: as §1

CNC(=O)Oc1ccc2c(c1)[C@]1(C)CCN(C)[C@@H]1N2C [Eserine sulfate, physostigmine sulfate]
inactive: phenotypically active [1] 0 | phenotypically active [2] 0 | phenotypically active [3] 0 | phenotypically active [4] 0 | phenotypically active [5] 0 | phenotypically active [6] 0 | phenotypically active [7] 0 | phenotypically active [8] 0 | phenotypically active [9] 0 | phenotypically active [10] 0 | phenotypically active [11] 0 | phenotypically active [12] 0 | phenotypically active [13] 0 | phenotypically active [14] 0 | phenotypically active [15] 0

C[C@]12C/C(=C\O)C(=O)C[C@@H]1CC[C@@H]1[C@@H]2CC[C@@]2(C)[C@H]1CC[C@]2(C)O [oxymetholone]
9 µM: lowest phenotypically active concentration [16]
inactive: phenotypically active [2] 0 | phenotypically active [3] 0 | phenotypically active [4] 0 | phenotypically active [5] 0 | phenotypically active [6] 0 | phenotypically active [7] 0 | phenotypically active [8] 0 | phenotypically active [9] 0 | phenotypically active [10] 0 | phenotypically active [11] 0 | phenotypically active [12] 0 | phenotypically active [13] 0 | phenotypically active [14] 0 | phenotypically active [15] 0
active: phenotypically active [1] 1

COc1ccc(C[C@H]2NC[C@H](O)[C@H]2OC(C)=O)cc1 [Anisomycin]
≤ 0.3 µM: lowest phenotypically active concentration [16] | lowest phenotypically active concentration [17] | lowest phenotypically active concentration [18] | lowest phenotypically active concentration [19] | lowest phenotypically active concentration [20]
active: phenotypically active [1] 1 | phenotypically active [2] 1 | phenotypically active [3] 1 | phenotypically active [4] 1 | phenotypically active [5] 1 | phenotypically active [6] 1 | phenotypically active [7] 1 | phenotypically active [8] 1 | phenotypically active [9] 1 | phenotypically active [10] 1 | phenotypically active [11] 1 | phenotypically active [12] 1 | phenotypically active [13] 1 | phenotypically active [14] 1 | phenotypically active [15] 1

C/C=C1/C[N+]2(C)CC[C@]34C(=C(C=O)[C@H]1C[C@@H]32)Nc1ccccc14 (some centres undefined) [Fluorocurarine chloride]
inactive: phenotypically active [1] 0 | phenotypically active [2] 0 | phenotypically active [3] 0 | phenotypically active [4] 0 | phenotypically active [5] 0 | phenotypically active [6] 0 | phenotypically active [7] 0 | phenotypically active [8] 0 | phenotypically active [9] 0 | phenotypically active [10] 0 | phenotypically active [11] 0 | phenotypically active [12] 0 | phenotypically active [13] 0 | phenotypically active [14] 0 | phenotypically active [15] 0

COC[C@H]1OC(=O)c2coc3c2[C@@]1(C)C1=C(C3=O)[C@@H]2CCC(=O)[C@@]2(C)C[C@H]1OC(C)=O [wortmannin]
1 µM: lowest phenotypically active concentration [16]
3 µM: lowest phenotypically active concentration [17] | lowest phenotypically active concentration [18]
active: phenotypically active [1] 1 | phenotypically active [2] 1 | phenotypically active [3] 1 | phenotypically active [4] 1 | phenotypically active [5] 1
inactive: phenotypically active [6] 0 | phenotypically active [7] 0 | phenotypically active [8] 0 | phenotypically active [9] 0 | phenotypically active [10] 0 | phenotypically active [11] 0 | phenotypically active [12] 0 | phenotypically active [13] 0 | phenotypically active [14] 0 | phenotypically active [15] 0

COc1ccc2c3c1O[C@H]1C(=O)CC[C@@]4(O)[C@@H](C2)N(C)CC[C@]314 [oxycodone]
inactive: phenotypically active [1] 0 | phenotypically active [2] 0 | phenotypically active [3] 0 | phenotypically active [4] 0 | phenotypically active [5] 0 | phenotypically active [6] 0 | phenotypically active [7] 0 | phenotypically active [8] 0 | phenotypically active [9] 0 | phenotypically active [10] 0 | phenotypically active [11] 0 | phenotypically active [12] 0 | phenotypically active [13] 0 | phenotypically active [14] 0 | phenotypically active [15] 0

O=c1cccc2n1C[C@H]1CNC[C@H]2C1 [Cytisine nitrate hydrate]
inactive: phenotypically active [1] 0 | phenotypically active [2] 0 | phenotypically active [3] 0 | phenotypically active [4] 0 | phenotypically active [5] 0 | phenotypically active [6] 0 | phenotypically active [7] 0 | phenotypically active [8] 0 | phenotypically active [9] 0 | phenotypically active [10] 0 | phenotypically active [11] 0 | phenotypically active [12] 0 | phenotypically active [13] 0 | phenotypically active [14] 0 | phenotypically active [15] 0

C[C@H]1O[C@@H](O[C@H]2[C@@H](O)C[C@H](O[C@H]3[C@@H](O)C[C@H](O[C@H]4CC[C@@]5(C)[C@H](CC[C@@H]6[C@@H]5CC[C@]5(C)[C@@H](C7=CC(=O)OC7)[C@@H](O)C[C@]65O)C4)O[C@@H]3C)O[C@@H]2C)C[C@H](O)[C@@H]1O [Gitoxin]
≤ 0.3 µM: lowest phenotypically active concentration [16] | lowest phenotypically active concentration [17] | lowest phenotypically active concentration [18] | lowest phenotypically active concentration [19] | lowest phenotypically active concentration [20]
active: phenotypically active [1] 1 | phenotypically active [2] 1 | phenotypically active [3] 1 | phenotypically active [4] 1 | phenotypically active [5] 1 | phenotypically active [6] 1 | phenotypically active [7] 1 | phenotypically active [8] 1 | phenotypically active [9] 1 | phenotypically active [10] 1 | phenotypically active [11] 1 | phenotypically active [12] 1 | phenotypically active [13] 1 | phenotypically active [14] 1 | phenotypically active [15] 1

O[C@H]1[C@H](O)[C@@H](O)CN2CC[C@H](O)[C@H]12 [Castanospermine]
inactive: phenotypically active [1] 0 | phenotypically active [2] 0 | phenotypically active [3] 0 | phenotypically active [4] 0 | phenotypically active [5] 0 | phenotypically active [6] 0 | phenotypically active [7] 0 | phenotypically active [8] 0 | phenotypically active [9] 0 | phenotypically active [10] 0 | phenotypically active [11] 0 | phenotypically active [12] 0 | phenotypically active [13] 0 | phenotypically active [14] 0 | phenotypically active [15] 0

COc1cc(C(=O)O[C@H]2C[C@H]3CC[C@@H](C2)N3C)ccc1O [Fillalbin]
inactive: phenotypically active [1] 0 | phenotypically active [2] 0 | phenotypically active [3] 0 | phenotypically active [4] 0 | phenotypically active [5] 0 | phenotypically active [6] 0 | phenotypically active [7] 0 | phenotypically active [8] 0 | phenotypically active [9] 0 | phenotypically active [10] 0 | phenotypically active [11] 0 | phenotypically active [12] 0 | phenotypically active [13] 0 | phenotypically active [14] 0 | phenotypically active [15] 0

CCCCCC[C@H]1C(=O)O[C@H](C)[C@H](NC(=O)c2cccc(NC=O)c2O)C(=O)O[C@@H](C)[C@@H]1OC(=O)CC(C)C [antimycin a]
active: phenotypically active [1] 1 | phenotypically active [2] 1 | phenotypically active [3] 1 | phenotypically active [4] 1 | phenotypically active [5] 1 | phenotypically active [6] 1 | phenotypically active [7] 1 | phenotypically active [8] 1 | phenotypically active [9] 1 | phenotypically active [10] 1 | phenotypically active [11] 1 | phenotypically active [12] 1 | phenotypically active [13] 1 | phenotypically active [14] 1 | phenotypically active [15] 1
≤ 0.3 µM: lowest phenotypically active concentration [16] | lowest phenotypically active concentration [17] | lowest phenotypically active concentration [18] | lowest phenotypically active concentration [19] | lowest phenotypically active concentration [20]
